# Results: PubChem BioAssay (NCATS)
# Where “and” joins values, the source holds several entries; their conditions need not be identical. Equal values may be shown once. Records with an inconclusive call do not appear. A call without a number means that no potency is given here. Calls of active or inactive are those of the source. Unless noted, calls come from the whole dose curve.
# Key:
# [1] = target: Peroxisome proliferator-activated receptor gamma (Homo sapiens) (UniProt P37231); assay: qHTS assay for small molecule agonists of peroxisome proliferator-activated receptor gamma signaling (AID 588536; active = well fitted curve in the direction sought with a large enough effect in the signal ratio, with a control signal flat, not every such curve was filed as active; the % refers to the signal ratio)
# Peroxisome proliferator-activated receptor gamma (Homo sapiens), sequence (P37231 whole entry, looked up): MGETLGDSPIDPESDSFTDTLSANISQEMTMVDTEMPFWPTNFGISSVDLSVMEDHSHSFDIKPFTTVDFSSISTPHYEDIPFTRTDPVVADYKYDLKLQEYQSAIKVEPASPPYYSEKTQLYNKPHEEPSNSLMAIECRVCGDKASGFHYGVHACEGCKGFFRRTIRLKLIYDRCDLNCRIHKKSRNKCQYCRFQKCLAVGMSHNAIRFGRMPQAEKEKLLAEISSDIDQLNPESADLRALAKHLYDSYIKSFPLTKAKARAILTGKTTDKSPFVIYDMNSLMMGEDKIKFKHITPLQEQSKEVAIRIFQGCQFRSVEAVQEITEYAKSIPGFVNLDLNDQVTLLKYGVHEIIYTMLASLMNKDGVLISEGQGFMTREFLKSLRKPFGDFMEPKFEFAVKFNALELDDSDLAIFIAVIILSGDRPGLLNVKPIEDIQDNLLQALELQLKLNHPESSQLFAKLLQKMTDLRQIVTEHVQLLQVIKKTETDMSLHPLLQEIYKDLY
# Procedure, shortened: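 Ratiometric blue/green fluorescence (405 nm excitation; 460 and 530 nm emission) from CCF4-loaded HEK293 reporter cells serves as signal. Exposure to test compounds lasts 16 h at 37 C in medium containing 1% charcoal/dextran-treated serum.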
# [2] = target: Peroxisome proliferator-activated receptor gamma (Homo sapiens) (UniProt P37231); assay: qHTS assay for small molecule antagonists of peroxisome proliferator-activated receptor gamma signaling (AID 588537; active = well fitted inhibition curve with a large enough effect in the signal ratio, with a control signal flat, not every such curve was filed as active; the % refers to the signal ratio;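 note: reporter cells co-stimulated with 50 nM rosiglitazone agonist during compound treatment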)
# Procedure, shortened: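 We seeded GeneBLAzer HEK293 reporter cells at 3000 per well, allowed 6-6.5 h attachment at 37 C, then co-treated with test compound titrations and 50 nM rosiglitazone overnight (16 h). Inhibition was quantified from 460/530 nm emission ratios.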
# [3] = qHTS assay for small molecule agonists of retinoid X receptor alpha signaling (AID 588544); conditions: HEK293T RXRa-UAS-bla, beta-lactamase reporter, 18 h; 530 nm emission
# [4] = target: Retinoic acid receptor RXR-alpha (Homo sapiens) (UniProt P19793); assay: as above
# Retinoic acid receptor RXR-alpha (Homo sapiens), sequence (P19793 whole entry, looked up): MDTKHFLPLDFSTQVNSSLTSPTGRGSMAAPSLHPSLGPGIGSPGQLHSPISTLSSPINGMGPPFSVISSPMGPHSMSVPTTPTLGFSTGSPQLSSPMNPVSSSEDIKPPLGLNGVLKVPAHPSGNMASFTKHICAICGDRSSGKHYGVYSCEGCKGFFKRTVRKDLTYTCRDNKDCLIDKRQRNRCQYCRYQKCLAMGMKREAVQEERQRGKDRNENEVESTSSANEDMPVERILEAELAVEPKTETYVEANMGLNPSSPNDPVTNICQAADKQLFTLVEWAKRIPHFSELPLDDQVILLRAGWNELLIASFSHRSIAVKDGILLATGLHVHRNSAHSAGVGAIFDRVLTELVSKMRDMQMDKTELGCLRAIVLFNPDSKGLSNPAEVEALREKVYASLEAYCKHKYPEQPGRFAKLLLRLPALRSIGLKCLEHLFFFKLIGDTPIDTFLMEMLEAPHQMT
# [5] = qHTS assay for small molecule antagonists of retinoid X receptor alpha signaling (AID 588546; active = well fitted inhibition curve with a large enough effect in the signal ratio, with a control signal flat, not every such curve was filed as active; the % refers to the signal ratio;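 note: cells stimulated with 9-cis-retinoic acid as agonist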); conditions: HEK293T RXRa-UAS-bla, beta-lactamase ratio, antagonist mode; measured here: W530 green channel, cytotoxicity proxy
# Procedure, shortened: (§1)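 Beta-lactamase reporter inhibition, read as CCF4 fluorescence ratio (ex 405, em 460/530 nm) after 2 h at RT. HEK293T UAS-bla cells, 2500/well, were stimulated with 9-cis-RA at 500 or 100 nM final alongside test compound for 18 h at 37 C.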
# [6] = target: Retinoic acid receptor RXR-alpha (Homo sapiens) (UniProt P19793); assay: as above; conditions: HEK293T RXRa-UAS-bla, beta-lactamase ratio, antagonist mode
# Procedure, shortened: as §1
# [7] = target: Voltage-gated inwardly rectifying potassium channel KCNH2 (Homo sapiens) (UniProt Q12809); assay: qHTS Assay for Small Molecule Inhibitors of the Human hERG Channel Activity (AID 588834; active = well fitted inhibition curve with a large enough effect;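 note: top concentration of the series differs between compounds; lower thallium flux fluorescence means stronger hERG block; nearly all actives have a fitted effect of over 50% in size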)
# Voltage-gated inwardly rectifying potassium channel KCNH2 (Homo sapiens), sequence (Q12809 whole entry, looked up): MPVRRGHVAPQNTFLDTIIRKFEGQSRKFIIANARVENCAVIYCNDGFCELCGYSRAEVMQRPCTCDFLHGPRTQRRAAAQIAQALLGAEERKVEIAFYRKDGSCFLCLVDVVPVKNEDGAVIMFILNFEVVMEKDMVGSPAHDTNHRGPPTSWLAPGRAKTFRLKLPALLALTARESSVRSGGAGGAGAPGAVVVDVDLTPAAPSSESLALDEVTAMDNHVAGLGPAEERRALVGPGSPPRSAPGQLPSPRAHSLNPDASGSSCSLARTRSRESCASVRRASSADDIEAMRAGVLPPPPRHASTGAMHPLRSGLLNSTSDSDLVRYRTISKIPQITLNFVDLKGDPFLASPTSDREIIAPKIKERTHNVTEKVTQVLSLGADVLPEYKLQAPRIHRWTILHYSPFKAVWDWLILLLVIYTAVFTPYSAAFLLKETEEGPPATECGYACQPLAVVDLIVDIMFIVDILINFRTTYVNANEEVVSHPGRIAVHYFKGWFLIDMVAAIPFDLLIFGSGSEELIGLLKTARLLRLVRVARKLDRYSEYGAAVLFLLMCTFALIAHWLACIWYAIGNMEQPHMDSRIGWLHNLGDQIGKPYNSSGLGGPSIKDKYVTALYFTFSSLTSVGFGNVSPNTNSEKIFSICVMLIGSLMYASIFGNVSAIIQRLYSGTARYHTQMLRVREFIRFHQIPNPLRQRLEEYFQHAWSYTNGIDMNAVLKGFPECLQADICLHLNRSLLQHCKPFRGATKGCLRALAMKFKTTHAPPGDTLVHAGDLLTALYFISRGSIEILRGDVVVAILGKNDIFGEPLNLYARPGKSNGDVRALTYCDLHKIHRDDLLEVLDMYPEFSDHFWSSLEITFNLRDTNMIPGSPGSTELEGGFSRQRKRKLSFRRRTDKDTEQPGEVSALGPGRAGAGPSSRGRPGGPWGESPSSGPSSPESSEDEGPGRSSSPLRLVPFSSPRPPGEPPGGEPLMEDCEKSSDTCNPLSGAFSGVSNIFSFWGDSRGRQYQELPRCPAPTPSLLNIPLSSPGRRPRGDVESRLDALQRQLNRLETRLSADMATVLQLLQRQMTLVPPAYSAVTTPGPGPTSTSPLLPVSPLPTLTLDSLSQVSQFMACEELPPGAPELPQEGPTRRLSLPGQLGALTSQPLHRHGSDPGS
# Procedure, shortened: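 U2OS cells transduced with hERG via BacMam (MOI ~100), plated 2000/well, loaded with FluxOR thallium dye, compound ~10 min, then stimulation buffer; fluorescence decrease read kinetically; AC50 from Hill fits.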
# [8] = qHTS assay for small molecule agonists of the antioxidant response element (ARE) signaling pathway (AID 651741; active = well fitted activation curve with a large enough effect in the signal ratio; the % refers to the signal ratio; note: potency is the fitted concentration of half-maximal effect)
# Procedure, shortened: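 Compounds in DMSO are pinned onto HepG2 ARE-bla cells (2,000/well) that were preincubated 5 h; plates stay 16 h at 37 C, then beta-lactamase activity is detected with LiveBLAzer B/G substrate by fluorescence.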
# [9] = qHTS assay for small molecule activators of the p53 signaling pathway (AID 651743; active = well fitted activation curve with a large enough effect in the signal ratio, not every such curve was filed as active; the % refers to the signal ratio; note: series mostly up to about 92 µM); conditions: HCT-116 p53RE-bla, beta-lactamase FRET ratio, 16 h; stronger effect = higher value
# Procedure, shortened: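 Cell-based beta-lactamase reporter (p53 response elements, HCT-116 background). After a 5-hour preincubation, cells received compound for 16 hours at 37 C; substrate development ran 2 hours at room temperature.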
# [10] = target: Vitamin D3 receptor (Homo sapiens) (UniProt P11473); assay: qHTS assay for small molecule antagonists of vitamin D receptor signaling (AID 588541);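 note: receptor activated by calcitriol during compound treatment; series mostly up to about 77 µM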
# Vitamin D3 receptor (Homo sapiens), sequence (P11473 whole entry, looked up): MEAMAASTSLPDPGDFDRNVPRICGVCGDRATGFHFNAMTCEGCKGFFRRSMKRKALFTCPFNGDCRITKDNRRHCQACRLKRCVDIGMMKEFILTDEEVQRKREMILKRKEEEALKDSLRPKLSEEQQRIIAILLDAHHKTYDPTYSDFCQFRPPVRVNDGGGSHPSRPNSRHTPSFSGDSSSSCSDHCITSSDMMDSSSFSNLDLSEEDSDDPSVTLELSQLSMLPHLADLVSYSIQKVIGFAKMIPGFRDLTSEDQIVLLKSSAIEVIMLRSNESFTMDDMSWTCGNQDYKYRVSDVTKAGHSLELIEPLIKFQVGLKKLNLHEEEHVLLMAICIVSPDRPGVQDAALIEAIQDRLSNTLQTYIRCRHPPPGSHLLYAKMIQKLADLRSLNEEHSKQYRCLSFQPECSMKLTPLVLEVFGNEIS
# Procedure, shortened: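 VDR-UAS-bla HEK293T cells (2000/well, 2% charcoal-stripped FBS) were treated with titrated compounds plus 1-alpha,25-dihydroxyvitamin D3 (50 nM or 3 nM final) for 16 h at 37 C. CCF4 beta-lactamase fluorescence was read; Hill fits gave IC50.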
# [11] = target: Vitamin D3 receptor (Homo sapiens) (UniProt P11473); assay: qHTS assay for small molecule agonists of vitamin D receptor signaling (AID 588543)
# Procedure, shortened: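 GeneBLAzer VDR-UAS-bla HEK293T cells in 2% charcoal-stripped FBS medium were dosed with compound titrations for 16 h at 37 °C; CCF4 β-lactamase readout (405 nm ex, 460/530 nm em). EC50 and efficacy from Hill fits, normalized to 50 nM calcitriol (100%) and DMSO (0%).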
# [12] = target: Thyroid hormone receptor beta (Homo sapiens) (UniProt P10828); assay: qHTS assay for small molecule agonists of thyroid hormone receptor beta signaling (AID 588545)
# Thyroid hormone receptor beta (Homo sapiens), sequence (P10828 whole entry, looked up): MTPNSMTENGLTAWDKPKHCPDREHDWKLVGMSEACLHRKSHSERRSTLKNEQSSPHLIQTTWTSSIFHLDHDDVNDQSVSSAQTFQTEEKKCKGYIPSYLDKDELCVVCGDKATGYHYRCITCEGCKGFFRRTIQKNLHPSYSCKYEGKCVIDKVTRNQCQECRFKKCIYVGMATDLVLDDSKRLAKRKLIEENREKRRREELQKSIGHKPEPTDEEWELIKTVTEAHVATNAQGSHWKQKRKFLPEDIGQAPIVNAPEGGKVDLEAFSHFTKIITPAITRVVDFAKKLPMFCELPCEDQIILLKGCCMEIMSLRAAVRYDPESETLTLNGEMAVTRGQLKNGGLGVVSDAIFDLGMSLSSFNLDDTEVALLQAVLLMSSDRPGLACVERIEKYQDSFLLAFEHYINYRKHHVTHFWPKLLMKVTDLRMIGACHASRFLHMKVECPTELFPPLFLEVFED
# Procedure, shortened: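 TR-UAS-bla-GripTite HEK 293 cells in medium with 2% charcoal/dextran FBS, 0.1 mM NEAA and 1 mM sodium pyruvate were treated with titrated compounds for 18 hrs at 37 C. Beta-lactamase reporter was read with CCF4 dye (ex 405, em 460/530 nm); EC50 from Hill fits.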
# [13] = target: Thyroid hormone receptor beta (Homo sapiens) (UniProt P10828); assay: qHTS assay for small molecule antagonists of thyroid hormone receptor beta signaling (AID 588547; active = well fitted inhibition curve with a large enough effect in the signal ratio, with a control signal flat, not every such curve was filed as active; the % refers to the signal ratio;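 note: cells stimulated with 0.4 nM T3 agonist during compound exposure; series mostly up to about 77 µM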); conditions: TR-UAS-bla HEK293, beta-lactamase ratio, antagonist mode, 18 h
# Procedure, shortened: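 TR-UAS-bla GripTite HEK293 cells in 2% charcoal/dextran FBS medium were preincubated 4 h at 37 C, given compound (0.59 nM to 92 uM) plus 0.4 nM T3 (final) for 18 h, then CCF4 for 2 h at RT; Hill fit gave IC50.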
# [14] = qHTS assay for small molecule antagonists of peroxisome proliferator-activated receptor delta signaling (AID 588535; active = well fitted inhibition curve with a large enough effect in the signal ratio, with a control signal flat, not every such curve was filed as active; the % refers to the signal ratio;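 for max response: cells co-treated with a PPAR-delta agonist as stimulator during compound exposure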); conditions: HEK293T PPARd-UAS-bla, beta-lactamase FRET ratio, 18 h; 460 nm channel
# Procedure, shortened: (§2)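 Reporter: UAS-bla under PPAR-delta response element, HEK293T host. Medium: 2% charcoal/dextran FBS. Dosing: titration, 18 hrs, 37 C. Detection: CCF4, 2 hrs RT, 405 ex/460 and 530 em.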
# [15] = target: Peroxisome proliferator-activated receptor delta (Homo sapiens) (UniProt Q03181); assay: as above
# Peroxisome proliferator-activated receptor delta (Homo sapiens), sequence (Q03181 whole entry, looked up): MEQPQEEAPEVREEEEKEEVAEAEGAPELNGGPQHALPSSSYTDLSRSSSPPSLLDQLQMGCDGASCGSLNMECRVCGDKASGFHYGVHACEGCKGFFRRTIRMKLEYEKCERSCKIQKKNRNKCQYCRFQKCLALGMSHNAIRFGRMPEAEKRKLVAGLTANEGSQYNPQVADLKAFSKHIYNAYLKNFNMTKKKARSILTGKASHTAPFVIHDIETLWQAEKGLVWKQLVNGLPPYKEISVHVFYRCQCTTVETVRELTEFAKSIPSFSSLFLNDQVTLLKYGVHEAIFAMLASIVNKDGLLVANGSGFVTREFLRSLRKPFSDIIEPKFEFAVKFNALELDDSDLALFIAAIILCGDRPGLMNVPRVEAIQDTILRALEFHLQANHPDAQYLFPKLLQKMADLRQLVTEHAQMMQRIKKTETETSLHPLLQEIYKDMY
# Procedure, shortened: as §2
# [16] = qHTS assay for small molecule activators of the nuclear factor-kappa B (NF-kB) signaling pathway (AID 651749; active = well fitted activation curve with a large enough effect in the signal ratio; the % refers to the signal ratio; note: series mostly up to about 77 µM); conditions: NF-kB-bla ME-180 cells, beta-lactamase FRET ratio, 16 h; stronger effect = higher value
# Procedure, shortened: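 Screening used 2,000 ME-180 reporter cells per well exposed to pinned compound (23 nL) or DMSO; after 16 hr at 37C, beta-lactamase expression under NF-kB control was assessed through FRET.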
Structure (SMILES),outcome [1],outcome [2],max response [3],outcome [4],max response [5],max response [6],Potency [7],Potency [8],activation [9],outcome [10],outcome [11],outcome [12],activity change % (negative = inhibition) [13],max response [14],Potency [15],activation [16]
O=C(O)CN(CC(=O)O)CC(=O)O,inactive,inactive,-7.34% and 8.5%,inactive,-6.97% and -9%,-2.38% (inactive) and 4.38% (inactive),inactive,inactive,-2.4% (inactive) and 1.34% (inactive) and -0.523% (inactive),,,,,,,
COc1ccc(N)c(OC)c1,inactive,,-3.88%,inactive,-0.758%,-1.72% (inactive),inactive,,1.84% (inactive),inactive,inactive,inactive,-1.14% (inactive),,,
NC(=O)NC(N)=O,inactive,,6.09%,inactive,-1.82%,66.5% (inactive),inactive,inactive,-4.91% (inactive),,,inactive,9.23% (inactive),34.3%,inactive,
O=C(O)CNC(=O)c1ccc(CO)o1,inactive,inactive,-18.2%,inactive,2.84%,-8.36% (inactive),inactive,inactive,-3.47% (inactive),,,inactive,-8.36% (inactive),35.1%,inactive,0.936% (inactive)
N#CCc1ccccc1[N+](=O)[O-],inactive,,-1.87%,inactive,20.6%,-6.12% (inactive),,42.2 µM (active),-2.66% (inactive),inactive,inactive,inactive,-13.4% (inactive),42%,inactive,-0.713% (inactive)
Cc1ccc(C(C)(C)C)cc1,inactive,,-4.76%,inactive,-11.6%,4.12% (inactive),inactive,inactive,-7.08% (inactive),inactive,inactive,inactive,14% (inactive),-8.71%,inactive,
Cc1cccc(C(=O)O)c1[N+](=O)[O-],inactive,inactive,-4.96%,inactive,,,inactive,,1.31% (inactive),inactive,inactive,inactive,-11.8% (inactive),,,-0.935% (inactive)
COC(=O)CC#N,inactive,,-7.46%,inactive,-3.78%,-0.774% (inactive),inactive,inactive,-2.67% (inactive),inactive,inactive,,2.83% (inactive),,,-0.54% (inactive)
CCCCCCCCN,inactive,inactive,-7.59%,inactive,2.38%,13.9% (inactive),inactive,inactive,-1.65% (inactive),inactive,,inactive,5.95% (inactive),13.3%,,-1.11% (inactive)
CCCCC(CC)C(=O)O (configuration not stated),inactive,,12.4%,inactive,-3.23%,4.48% (inactive),inactive,inactive,,,,inactive,-2.96% (inactive),18%,inactive,
CC1=C(/C=C/C(C)=C/C=C/C(C)=C\C=O)C(C)(C)CCC1,,,,,,,,37.6 µM (active),8.65% (inactive),inactive,inactive,inactive,-14.6% (inactive),,,-1.57% (inactive)
Cc1cscn1,inactive,,-3.55%,inactive,-2.99%,3.21% (inactive),inactive,inactive,-1.86% (inactive),inactive,inactive,inactive,9.8% (inactive),-36.6%,,-0.548% (inactive)
c1ccc(Nc2ccccc2)cc1,inactive,,-15.4% and 2.86%,inactive,1.16% and -8.24%,-5.42% (inactive) and 3.85% (inactive),,inactive,1.33% (inactive) and -1.7% (inactive),inactive,inactive,,,-10.2% and 19.6%,inactive,0.526% (inactive) and -2.1% (inactive)
CCOc1cccc(N)c1,inactive,inactive,-8.66%,inactive,5.53%,-4.73% (inactive),inactive,,0.42% (inactive),inactive,inactive,inactive,-0.0909% (inactive),-10.6%,inactive,-0.866% (inactive)
Cc1cccc2cccnc12,inactive,inactive,-2.92%,inactive,,,inactive,,-4.27% (inactive),inactive,inactive,inactive,-0.45% (inactive),-4.69%,inactive,
CC(=O)c1ccccc1[N+](=O)[O-],inactive,inactive,-16.2%,inactive,5.46%,5.8% (inactive),inactive,inactive,,inactive,inactive,,19.8% (inactive),4.84%,inactive,
CCCOCC(C)O (configuration not stated),inactive,inactive,-2.42%,inactive,-6.13%,0.524% (inactive),inactive,,,inactive,,,0.569% (inactive),-0.284%,inactive,
COC(=O)CS,,inactive,-8.12%,inactive,-3.61%,1.63% (inactive),inactive,inactive,-2.8% (inactive),inactive,inactive,,,,,-0.561% (inactive)
